Dicer inh – inhibitors of Dicer pre-microRNA processing, primary screen, biochemical, cat-ELCCA, chemiluminescence; 47,000 tested, 6% active; z-score at 25 µM; AID 1347074, 2019; cat-ELCCA pre-miR-21 Dicer processing; active compounds read high; Endoribonuclease Dicer (Homo sapiens), Q9UPY3; in the data active = z-score above about 3, passing the limit was not always enough;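 also: plate controls were vehicle for no effect and no enzyme for full effect; higher signal means more uncleaved substrate so more Dicer inhibition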
* hit, by the source's call. Shown is part of a subset that was picked to be rich in hits.

SMILES	Dicer inh
CN(C)C(=O)Oc1ccc(Br)cc1C(=O)Nc1ccc(F)cc1	4.4*
CCc1c(C(=O)OC)c2cc(O)ccc2n1Cc1ccccc1	-0.36
Cc1cc(C(=O)Nc2ccc(C(C)(C)C)cc2)nn1C(C)(C)C	-0.53
CC(=O)OC1CCC2C3CCC4CCC(=O)CC4(C)C3CCC12C (centres undefined)	-2.1
CCOc1cc(C(F)(F)F)cnc1/C(N)=N/OC(=O)NC	-0.51
CC12CN3CC(C)(CN(C1)C3c1ccco1)C2O (centres undefined)	-1.1
CC(C)CC(=O)NC1CCSC1=O (centres undefined)	12
CNC(=O)Oc1noc2ccc(Cl)cc12	-0.49
O=c1oc2ccccc2c2c1C(c1cccc([N+](=O)[O-])c1)c1c(c3ccccc3oc1=O)O2	-0.29
C[C@H](N)[C@H](O)c1ccc(O)c(O)c1	5.6
Nc1ccc(Cc2ccc(N)cc2)cc1	7.6*
COc1ccc(C2SCC(=O)Nc3c2c(=O)[nH]n3C2CCCC2)cc1OC (centres undefined)	-0.14
COc1ccc2oc3c(c2c1)NC(=O)CN=C3c1ccc(F)cc1	3.3*
Cc1nc2c(Br)cc(Br)cc2c(=O)n1-c1cccc(C(F)(F)F)c1	-0.26
CCC(C)n1[nH]c(=O)c2c1NC(=O)CSC2c1ccc(OC(C)C)cc1 (centres undefined)	-0.71
CNc1ccc(Br)cc1C(=O)c1ccc(Cl)cc1	-2.1
NNC(=O)c1ccc(O)cc1	3.7*
Oc1ccc(C2(c3ccc(O)cc3)CCCCC2)cc1	3.1*
CCC1(C(=O)c2ccc(F)cc2)C2c3cc(Br)ccc3OC(=O)C21C(=O)OC (centres undefined)	3.4*
Clc1cccc(CN2CCN(Cc3ccc4c(c3)OCO4)CC2)c1	-0.43
CC1(C)CC(n2[nH]c(=O)c3c2NC(=O)CSC3c2ccc(Br)cc2)CCO1 (centres undefined)	-1.4
CN1C2CCC1CC(=NOC(=O)C1CCCCC1)C2	0.3
CC1(C)C2CCC1(C)C(N1CCNCC1)C2 (centres undefined)	2.1
CCc1ccccc1-n1c(=S)[nH]c2ccccc2c1=O	-0.47
Clc1cccc(Cl)c1NC1=NCCS1	2.3
SMILES	Dicer inh
C=CC1CC2CCN1C(C(=O)c1ccnc3ccc(OC)cc13)C2 (centres undefined)	-1.1
O=C(Cc1ccccc1)OC1=C(c2ccccc2)C(=O)c2ccccc21	-0.72
Cc1ccc(NC2=NCCS2)c(C)c1	1.6
Cc1cc(CN(C)C)c(OC(=O)N(C)C)cc1C	0.46
CC(Cc1ccccc1)[n+]1cc(N)on1 (centres undefined)	-1.3
CCCCCc1nc2ccccc2c(=O)n1-c1ccc(O)cc1	0.84
COc1ccc(NC(=S)NNC(=O)C2(O)CN3CCC2CC3)cc1 (centres undefined)	2.5
COc1ccccc1CCNCc1ccc2c(c1)OCO2	3.3*
Clc1ccccc1CN1CCN(Cc2ccc3c(c2)OCO3)CC1	3.9*
O=C1CN=C(c2ccccc2)c2oc3ccccc3c2N1	-1.2
Fc1ccccc1CCNCc1ccc2c(c1)OCO2	1.5

Source: PubChem BioAssay (Center for Chemical Genomics, University of Michigan)
